We go through 40 compounds from PubChem BioAssay (NCATS).

Where “and” joins values, the source holds several entries; their conditions need not be identical. Equal entries are not always repeated. Results filed as inconclusive are left out. A number with no mark means an inactive call. Calls of active or inactive are those of the source. Calls come from the whole dose curve; as a rule, active = well fitted cell-killing curve with a large enough effect; inconclusive = small, poorly fitted or top-dose-only effect; inactive = no such curve, though single readings can be large or run the other way.
% is set by controls: 0 for no effect and ±100 for the full control effect; potency is the fitted concentration of half-maximal effect.

A short description of the assay: qHTS of pediatric cancer cell lines to identify multiple opportunities for drug repurposing: Primary screen for SK-N-SH cells (AID 1347098). Note: nearly all actives have a fitted effect of over 65% in size. To be noted: SK-N-SH viability, CellTiter-Glo luminescence, 48 h; series mostly up to 57 µM; activity change, negative = cytotoxic: at the top concentration. From the text: Drug repurposing or repositioning has been offered as a strategy for drug development in oncology programs. This approach has special potential for childhood cancers and other rare or orphan diseases, where the expected return on new drug development has been a disincentive to pharmaceuticals.
In this project we exploit the poly-pharmacology of drugs to discover new indications via phenotypic screening of a panel of 19 well-characterized cell lines derived from solid tumors seen in children and adolescents. The goal is to identify approved drugs with previously unrecognized anticancer properties that has the potential to reveal new mechanisms and biological processes involved in carcinogenesis or drug resistance. We employed a titration-based paradigm (quantitative high-throughput screening or qHTS), where all compounds were tested at multiple concentrations for their effect on cell viability. Concentration-response curves (CRCs) were derived directly from the primary screen, and both potency and efficacy values were used to identify compounds with robust bioactivity profiles. We screened the NIH Chemical Genomics Center (NCGC) Pharmaceutical Collection (NPC) and Mechanism Interrogation Plate (MIPE) small molecule collections of approved and investigational compounds against these cell lines; and measured metabolically active cells after 48 hours of compound treatment as a proxy for cell viability.
Assay Submitter: Nathalia J. Martinez, National Center for Advancing Translational Sciences, National Institutes of Health, Rockville, MD, USA; email: natalia.martinez@nih.gov
[1] Shen, M et al. Quantitative high-throughput phenotypic screening of pediatric cancer cell lines identifies multiple opportunities for drug repurposing. Oncotarget 2017 Dec 19;9(4):4758-4772. PMID 29435139.
The cells were obtained from University of North Carolina (UNC), Pediatric Preclinical Testing Program (PPT), and Coriell Institute (CI).
qHTS cell viability assay:
Cells were assayed in growth media at a density of 500-1,000 cells/well. Five microliters of cells were dispensed into 1,536-well, white, solid-bottom, TC-treated plates (Greiner Bio One) using a multidrop dispenser and incubated at 37 degrees C, 5% CO2, under a humidified atmosphere for 5 hours. Twenty-three nanoliters of compounds and controls (neutral control DMSO or positive control bortezomib at final concentration of 2.3 µM) were subsequently transferred by Kalypsys pintool. For primary screens, the MIPE collection was tested at 11-point dilutions (final concentrations range from 0.78 nM to 46 µM) and the NPC collection at 8-point dilutions (final concentrations range from 0.59 nM to 46 µM). Compounds tested in follow-up screens were assayed at 11-point dilutions. Cells were incubated for 48 hours, followed by addition of 3 µL of CellTiter-Glo (Promega). After a 15 min incubation at room temperature, samples were analyzed for luminescence intensity using a ViewLux High-throughput CCD imager equipped with clear filters.
`CNCCCC12CCC(c3ccccc31)c1ccccc12`: the Potency was 13.7 µM (active). Turning to `CN(C)CCC=C1c2ccccc2C=Cc2ccccc21`, the Potency is 27.3 µM (active).

With `CCOC(=O)c1ncn2c1CN(C)C(=O)c1cc(F)ccc1-2`, the Potency result was “inactive”.

For the compound `CN(C)CCCN1c2ccccc2CCc2ccc(Cl)cc21`, the Potency was 1.52 µM (active) and 24.4 µM (active). The same measure, in the same setting: then `CC[C@@]1(O)C(=O)OCc2c1cc1n(c2=O)Cc2cc3c(CN(C)C)c(O)ccc3nc2-1`, with 344 nM (active) and 1.71 µM (active).

For the compound `NCCCCCC(=O)O`, the Potency entry was “inactive”. As for `Cn1c(=O)c2[nH]cnc2n(C)c1=O`, the “activity change, negative = cytotoxic” value is -8.69%.

Regarding `Nc1c2c(nc3ccccc13)CCCC2`, the Potency result was “inactive”. For `CS(=O)(=O)CCNCc1ccc(-c2ccc3ncnc(Nc4ccc(OCc5cccc(F)c5)c(Cl)c4)c3c2)o1`, the Potency was 9.7 µM (active). On to `CN1C(C(=O)Nc2ccccn2)=C(O)c2ccccc2S1(=O)=O`, for which the “activity change, negative = cytotoxic” value is 5.68%.

For the compound `CC#C[C@]1(O)CC[C@H]2[C@@H]3CCC4=CC(=O)CCC4=C3[C@@H](c3ccc(N(C)C)cc3)C[C@@]21C`, the Potency was 0.242 µM (active). `CC[N+](CC)(CC)CCOc1cccc(OCC[N+](CC)(CC)CC)c1OCC[N+](CC)(CC)CC`: the Potency result was “inactive”. Consider `CC(C)(C)C(=O)Oc1ccc(S(=O)(=O)Nc2ccccc2C(=O)NCC(=O)O)cc1`, for which the “activity change, negative = cytotoxic” value is 4.19%.

For `Cc1cc(C(C)(C)C)cc(C)c1CC1=NCCN1`, the “activity change, negative = cytotoxic” value is -19%.

As to `Cc1ccc(C(=O)Nc2ccc(S(=O)(=O)O)c3cc(S(=O)(=O)O)cc(S(=O)(=O)O)c23)cc1NC(=O)c1cccc(NC(=O)Nc2cccc(C(=O)Nc3cc(C(=O)Nc4ccc(S(=O)(=O)O)c5cc(S(=O)(=O)O)cc(S(=O)(=O)O)c45)ccc3C)c2)c1`, the “activity change, negative = cytotoxic” value was -7.14%. In the case of `CC(C)C(=O)Nc1ccc([N+](=O)[O-])c(C(F)(F)F)c1`, the Potency was 12.1 µM (active).

As for `Cn1cnc2c1c(=O)[nH]c(=O)n2C`, the “activity change, negative = cytotoxic” value is -3.69%.

`NCCc1cnc[nH]1`: the Potency result was “inactive”. For the compound `CN(Cc1cnc2nc(N)nc(N)c2n1)c1ccc(C(=O)N[C@@H](CCC(=O)O)C(=O)O)cc1`, the “activity change, negative = cytotoxic” value is -1.98%. On the same count and under the same terms, then `Clc1ccc2c(c1)C(N1CCNCC1)=Nc1ccccc1O2`, with -6.41%. Take `Clc1ccc(C(c2ccccc2Cl)C(Cl)Cl)cc1` (stereo not given): the “activity change, negative = cytotoxic” value was 8.45%. Take `Clc1ccc2nsnc2c1NC1=NCCN1`: the “activity change, negative = cytotoxic” value was 7.29%. `CN(C)c1nc(N(C)C)nc(N(C)C)n1`: the “activity change, negative = cytotoxic” value is -8.2%.

Turning to `COc1cc2nc(N(C)CCCNC(=O)C3CCCO3)nc(N)c2cc1OC` (stereo not given), the Potency entry was “inactive”. For `CN(C)C(=O)C(CCN1CCC(O)(c2ccc(Cl)cc2)CC1)(c1ccccc1)c1ccccc1`, the Potency was 24.1 µM (active) and 15.4 µM (active). Still for that read-out and setting: then `CN1CCN(CCCN2c3ccccc3Sc3ccc(Cl)cc32)CC1`, with 24.4 µM (active).

As for `COc1ccccc1OCC(O)CN1CCN(CC(=O)Nc2c(C)cccc2C)CC1` (stereo not given), the Potency entry was “inactive”.

Take `Nc1nc2c(ncn2COC(CO)CO)c(=O)[nH]1`: the “activity change, negative = cytotoxic” value was -21.4%. For `O=C1c2c(O)ccc(O)c2C(=O)c2c(NCCNCCO)ccc(NCCNCCO)c21`, the Potency was 383 nM (active) and 486 nM (active).

As for `NC(CO)C(=O)NNCc1ccc(O)c(O)c1O` (stereo not given), the “activity change, negative = cytotoxic” value was 22.9%. For the compound `CN1CCN(C2=Nc3cc(Cl)ccc3Nc3ccccc32)CC1`, the Potency is 15.4 µM (active).

On to `O=C1Cc2cc(CCN3CCN(c4nsc5ccccc45)CC3)c(Cl)cc2N1`, for which the “activity change, negative = cytotoxic” value was 13.8%.

On to `COc1ccc(CCN(C)CCCC(C#N)(c2ccc(OC)c(OC)c2)C(C)C)cc1OC` (stereo not given), for which the “activity change, negative = cytotoxic” value was -1.2% [at 115 µM].

In the case of `CN1CCC(=C2c3ccccc3C=Cc3ccccc32)CC1`, the Potency was 24.1 µM (active). Take `CC12CC3CC(C)(C1)CC(N)(C3)C2`: the Potency is 27.1 µM (active). In the case of `COc1ccc(C2CNC(=O)C2)cc1OC1CCCC1` (stereo not given), the Potency entry is “inactive”. Consider `O=C1N(c2ccccc2)c2ccccc2C1(Cc1ccncc1)Cc1ccncc1`, for which the Potency entry is “inactive”. `COc1ccc2[nH]cc(CCNC(C)=O)c2c1`: the “activity change, negative = cytotoxic” value was -7.36%. On to `Cc1cn([C@H]2C=C[C@@H](CO)O2)c(=O)[nH]c1=O`, for which the Potency result was “inactive”. Turning to `CCC1(C)CC(=O)NC1=O` (stereo not given), the Potency result was “inactive”.
